Lamin A splicing: LMNA splicing modulation | Potency, µM (doses to about 46.1 µM), for inactives: top-dose ratio change, negative = inhibition, hits mostly inhibitors | HeLa LMNA splicing GFP/RFP minigene ratio, 48 h | 0.01% of 200,000 active; active = well fitted inhibition curve with a large enough effect in the signal ratio, with a control signal flat, not every such curve was filed as active; inconclusive = small, poorly fitted or top-dose-only effect, or effect the other way, or a change in a side signal; the % refers to the signal ratio; note: potency is the fitted concentration of half-maximal effect
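S3 HeLa cells stably expressing lamin A-EGFP splicing minigene plus DsRed2, 600 cells/well, 48 h compound exposure at 37C. Laser-scanning cytometry; analysed as GFP (500-530 nm)/RFP (575-640 nm) total intensity ratio; 0.5% DMSO vehicle.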
HPGD inh: inhibitors of human 15-hydroxyprostaglandin dehydrogenase (HPGD); P15428; purified HPGD, NADH fluorescence kinetic, PGE2 substrate; 4.3% of 150,000 active; Potency, µM, for inactives: at the top dose activity change, negative = inhibition, hits mostly inhibitors; AID 894; note: potency is the fitted concentration of half-maximal effect
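20 nM HPGD preincubated 15 min at room temperature with compound in 50 mM Tris-HCl pH 8, 0.01% Tween 20. Started with 1 mM NAD+ and 30 uM prostaglandin E2; NADH fluorescence (360/450 nm) read 5 times over 30-s intervals, last minus first.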
PNC assembly inh: inhibitors of perinucleolar compartment assembly. PC3M PTB-GFP, PNC prevalence imaging, 16 h; hits give low values. 3.1% of 140,000 active. activity change (PNC), negative = inhibition, % at 10 µM;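 active = readout at or below -70, meaning at least 70% loss of cells showing the perinucleolar compartment, a nuclear body marking cancer cells; inconclusive = readout between -30 and a set limit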;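 note: plate controls were DMSO wells for no effect and camptothecin positive control wells for full effect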
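Compounds are pinned in duplicate onto adhered PC3M cells stably expressing GFP-tagged PTB and incubated 16 h at 37 C. Cells are then fixed, nuclei stained with Hoechst, and PNC-positive cells counted.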
IMPase cell inh: IMPase inhibition in cells | P97697 | CHO-M1 cells, IP1 accumulation, HTRF TR-FRET ratio | inhibition (IP1 accumulation), % at 46.1 µM | 120,000 tested, under 10 active | AID 901; active = well fitted curve in the direction sought with a large enough effect in the signal ratio, not every such curve was filed as active; inconclusive = small, poorly fitted or top-dose-only effect, or a change in a side signal; inactive = no such curve, though single readings can be large or run the other way; the % refers to the signal ratio;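 note: cells stimulated with carbachol in lithium chloride buffer; plate controls were DMSO basal wells for no effect and reference inhibitor wells for full effect; higher means more IMPase inhibition seen as more IP1 and lower FRET ratio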
Target sequence (P97697 whole entry, looked up): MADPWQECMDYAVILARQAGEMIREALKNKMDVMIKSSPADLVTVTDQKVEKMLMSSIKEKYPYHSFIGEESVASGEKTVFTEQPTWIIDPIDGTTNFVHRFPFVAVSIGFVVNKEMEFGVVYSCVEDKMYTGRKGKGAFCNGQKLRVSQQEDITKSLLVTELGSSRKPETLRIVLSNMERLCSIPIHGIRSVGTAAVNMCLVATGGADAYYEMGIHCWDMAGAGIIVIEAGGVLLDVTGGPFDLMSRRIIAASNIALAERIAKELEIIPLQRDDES
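In this qHTS, compounds (final up to 46 uM) act on CHO-M1 cells that are then activated through the M1 receptor with carbachol, in pH 7.4 buffer containing 50 mM LiCl, for 30 min. IP1 accumulation is quantified by the IP-One immunoassay.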
ALDH1A1 block: inhibitors of human aldehyde dehydrogenase 1A1. P00352. Purified ALDH1A1, NADH fluorescence, propionaldehyde substrate. Potency, µM (doses to about 75.3 µM), for inactives: top-dose activity, negative = inhibition, usual class: inhibitors. 7.3% of 220,000 active. AID 1030;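 note: potency is the fitted concentration of half-maximal effect; plate controls were no enzyme wells and a reference inhibitor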
Target sequence (P00352 whole entry, looked up): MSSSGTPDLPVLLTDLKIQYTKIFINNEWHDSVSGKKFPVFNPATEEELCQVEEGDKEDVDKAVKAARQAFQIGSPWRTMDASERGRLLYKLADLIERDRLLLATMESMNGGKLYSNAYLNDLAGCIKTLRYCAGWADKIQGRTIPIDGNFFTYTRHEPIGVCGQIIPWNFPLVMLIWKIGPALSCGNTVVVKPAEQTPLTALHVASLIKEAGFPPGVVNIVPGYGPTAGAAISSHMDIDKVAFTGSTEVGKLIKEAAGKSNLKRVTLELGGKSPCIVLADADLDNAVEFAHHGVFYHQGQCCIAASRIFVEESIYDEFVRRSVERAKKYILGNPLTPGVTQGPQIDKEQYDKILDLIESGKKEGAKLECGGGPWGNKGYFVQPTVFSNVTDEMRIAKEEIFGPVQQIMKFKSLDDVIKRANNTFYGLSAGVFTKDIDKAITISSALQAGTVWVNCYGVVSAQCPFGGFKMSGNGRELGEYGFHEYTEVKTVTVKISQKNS
KinaseGlo FLuc: blocks Kinase-Glo luciferase, a counter-screen artifact. Q27757. Kinase-Glo luciferase, ATP luminescence, 8 min. Potency, µM (top dose mostly 38.3 µM), for the others: top-dose activity change, negative = inhibition, actives largely listed as inhibitors. 0.28% of 200,000 active; active = well fitted inhibition curve with a large enough effect; inconclusive = small, poorly fitted or top-dose-only effect; note: potency is the fitted concentration of half-maximal effect; nearly all actives have a fitted effect of over 60% in size
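Luminescence was the read-out, taken after 8-minute incubation at ambient temperature. Luciferase turned over luciferin with 10 uM ATP in imidazole pH 7.2 buffer containing KCl, MgCl2, Tween 20 and BSA.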
Active calls of the source: *; ? = inconclusive; / = not tested or not shown; [ ] = another dose, or the depositor's remark. A selection: hits, their analogues and other compounds. The true share with any hit is near 10%. Unless noted, calls come from the whole dose curve; as a rule, active = well fitted inhibition curve with a large enough effect (not every such curve was filed as active); inconclusive = small, poorly fitted or top-dose-only effect, or another doubt; inactive = no such curve, though single readings can be large or run the other way. Unless noted, % is set by controls: 0 for no effect and ±100 for the full control effect.

SMILES | Lamin A splicing | HPGD inh | PNC assembly inh | IMPase cell inh | ALDH1A1 block | KinaseGlo FLuc
CCN(C(=O)COC(=O)c1cc([N+](=O)[O-])ccc1N1CCCCC1)C1CCS(=O)(=O)C1 (stereo not given) | / | / | / | / | 14µM* | -2%
Nc1cnn(Cc2ccc(F)cc2)c1 | ? | / | / | / | -1% | -1%
Cc1cc(NS(=O)(=O)c2ccc(NC(=O)c3cc(-c4cccnc4)nc4ccc(Cl)cc34)cc2)no1 | 1% | 14µM* | -26 | -11 | -5% | -2%
O=C(NCc1ccco1)C1CCCN(S(=O)(=O)c2ccc(Br)cc2)C1 (stereo not given) | 5%[46 µM] | / | / | / | ? | 0%
CCCCN1C(=O)CC(Sc2ccccc2C(=O)O)C1=O (stereo not given) | 2% | 2% | ? | -4 | ? | -6%
O=C(Nc1ccc2ccccc2c1)[C@@H]1C[C@H]1[C@@H](NP(=O)(c1ccccc1)c1ccccc1)c1ccccc1 | 10% | ? | -119* | / | ? | -2%
CC(=O)c1ccc(NC(=S)Nc2cccc(S(=O)(=O)Nc3c(C)n(C)n(-c4ccccc4)c3=O)c2)cc1 | 1%[46 µM] | / | / | / | 25µM* | 0%
Cc1ccc(-c2ccc(/C=N/N3C(=O)C4C5C=CC(CC5)C4C3=O)o2)c([N+](=O)[O-])c1 (stereo not given) | -20% | 16µM* | 31 | 5 | 0.89µM* | 0%
CCCS(=O)(=O)N1CC(=O)N(c2cccc(Cl)c2C)C(C)(C(=O)NC2CCCC2)C1 (stereo not given) | 14%[46 µM] | / | / | / | / | /
CCOC(=O)c1sc(NC(=O)c2sccc2C)cc1C | -18% | ? | ? | 0 | ? | 11µM*
CCOC(=O)c1cc(-c2ccc(N3CCOCC3)cc2)nn1-c1ccccc1 | ? | -9% | ? | 7 | 0% | -1%
COc1ccc(C2C(C(C)=O)=C(O)C(=O)N2C)c(OC)c1 (stereo not given) | 4% | -9% | -127* | -3 | -1% | -2%
Cc1c(C(=O)OCC2CCCO2)[nH]c2c1C(=O)CC(c1ccc(N(C)C)cc1)C2 (stereo not given) | ? | -12% | -7 | 7 | 11µM* | 2%
Cc1ccc(NS(=O)(=O)c2cc([N+](=O)[O-])ccc2NNC(=S)Nc2cccc(Cl)c2)c(C)c1 | ? | 28µM* | -24 | -10 | 0.28µM* | -24%
O=C1S/C(=C\c2ccc(N3CCOCC3)o2)C(=O)N1Cc1c(F)cccc1Cl | ? | ? | 28 | 9 | 0.13µM* | 0%
Cc1ccc(S(=O)(=O)/N=C2/C=C(Sc3ncn[nH]3)C(=O)c3ccccc32)c(C)c1 | ? | 1.4µM* | 17 | / | 13µM* | -4%
CCN1CCN(c2ccc(NC(=O)c3ccc([N+](=O)[O-])o3)cc2Cl)CC1 | ? | / | / | / | 20µM* | 0%
COc1ccc(CN2CCN(C(=O)C3CCC(CNS(=O)(=O)c4ccccc4)CC3)CC2)c(OC)c1OC (stereo not given) | / | / | / | / | 14µM* | -4%
C#CC(N)CCC(=O)O (stereo not given) | ? | -7% | / | / | 12% | -1%
Cc1ncoc1C(=O)N1CCCC(C(=O)c2ccc(Oc3ccccc3)cc2)C1 (stereo not given) | / | / | / | / | 2.8µM* | /
O=C(COC(=O)c1ccc(S(=O)(=O)N2CCCCC2)cc1)NCc1ccco1 | -9%[46 µM] | / | / | / | -6% | 2%
COc1ccc(N2C(=S)NC3CS(=O)(=O)CC32)cc1 (stereo not given) | / | / | / | / | 9% | /
CCOC(=O)C1=NOC2C(=O)N(c3ccc(Cl)cc3Cl)C(=O)C12 (stereo not given) | / | / | / | / | 0.71µM* | 9%
C[C@H](CO)NC(=O)[C@H](C)[C@H]1C[C@]1(C)[C@H](NC(=O)OCc1ccccc1)c1ccccc1 | -2% | -2% | -5 | / | 22µM* | 4%
O=C(O)c1[nH]c2ccc(Br)cc2c1CCN1C(=O)c2cccc([N+](=O)[O-])c2C1=O | / | / | / | / | 32µM* | /
SMILES | Lamin A splicing | HPGD inh | PNC assembly inh | IMPase cell inh | ALDH1A1 block | KinaseGlo FLuc
C=CCC(C)(O)CCc1ccccc1 (stereo not given) | / | 3% | / | / | 0% | -1%
O=C(NC(=S)Nc1ccc(S(=O)(=O)N2CCCCC2)cc1)c1ccccc1 | 0% | -16% | ? | ? | 9.5µM* | -4%
Cc1cc(C)cc(NC(=O)Cn2c(C)cc(C)c(C#N)c2=O)c1 | 8%[46 µM] | / | / | / | / | /
CCc1ccc(OCCCC(=O)Nc2nccs2)cc1 | / | / | / | / | -11% | 0%
Cc1ccc(CSCC(=O)N2CCN(c3ccccc3F)CC2)cc1 | -8%[46 µM] | / | / | / | / | /
O=C(c1cccs1)N1CCN(Cc2ccccc2[N+](=O)[O-])CC1 | ? | -5% | -21 | / | 25µM* | 0%
Cc1ccccc1C(=O)NC(=S)Nc1sc2c(c1C#N)CCCC2 | ? | -24% | ? | -6 | 6.3µM* | 7%
COc1ccc(N=Nc2cnc(C)nc2-c2ccccc2)cc1 | ? | -24% | -85* | -5[1.84 µM] | -13% | 0%
O=C(Cc1cccs1)N1CCC(c2nc3c(nnn3Cc3ccccc3)c(=O)[nH]2)CC1 | 13% | 4.5µM* | -14 | 8 | ? | 3%
CC(=O)N1CCC2(CCCN(C(=O)Nc3cccc(C#N)c3)C2)CC1 | / | -4% | / | / | -5% | -3%
CC(=O)Nc1ccc(C(=O)Nc2ccc(S(=O)(=O)N3CCCC3)cc2)cc1 | 17% | -9% | ? | 7 | ? | 2%
Cc1ccc(C)c(NC(=S)NNC(=O)c2cc3c(s2)CCC(C)C3)c1 (stereo not given) | -10% | / | -5 | -7 | 22µM* | /
O=C1CC(=O)N(Cc2ccco2)C(=O)N1 | -4% | -2% | 11 | 6 | -7% | 4%
O=C(COC(=O)C12CC3CC(CC(C3)C1)C2)Nc1ccc([N+](=O)[O-])cc1Br | 1% | -17% | -13 | / | -8% | 0%
CN(C)c1ccc(C(=C2C=CC(=[N+](C)C)C=C2)c2c(O)c(S(=O)(=O)O)cc3cc(S(=O)(=O)O)ccc23)cc1 | / | -7% | / | / | 3.5µM* | ?
CC(C)OCCCNC(=O)c1ccc2c(=O)n(Cc3ccc4c(c3)OCO4)c(=S)[nH]c2c1 | / | / | / | / | 13% | -5%
COCCNc1ccnc(-c2ccccc2CN(C)C)n1 | -1% | -3% | / | / | 10% | -4%
Nc1ccc(Nc2nc(-c3ccncc3)cs2)cc1 | ? | -8% | -29 | ? | 22µM* | -4%
COc1cccc(CNC(=O)Cn2c(=O)oc3cc(S(=O)(=O)N4CCCCCC4)ccc32)c1 | 9%[46 µM] | / | / | / | / | /
O=CNc1ncn[nH]1 | / | -7% | / | / | 5%[13.5 µM] | -1%[7.66 µM]
O=C(C1CCN(CCCc2ccccc2)CC1)N1CCCCC1 | -4% | -18% | 63 | 2 | 14µM* | -4%
CCCCCCCCCS(=O)(=O)N/N=C/c1cccc([N+](=O)[O-])c1 | ? | 20µM* | ? | 1 | 0.32µM* | -2%
Cc1nnc(NC(=O)C2CCCCC2)s1 | -9% | -12% | 38 | 9 | 1% | -1%
COc1ccc(NC(=O)/C=C/C(=O)O)c([N+](=O)[O-])c1 | / | / | / | / | 19µM* | /
CCCOc1ccc([C@@H]2C3CN(C(=O)OCC)CC=C3C(C#N)=C(N)C2(C#N)C#N)cc1OC (stereo not given in full) | 0% | -9% | -81* | 8 | -15% | 4%
